An excerpt weighted towards active compounds, which were near 3.5% of everything screened.
GPR151 activ – activators of human GPR151, primary screen, cell-based, PathHunter beta-arrestin, luminescence; activation, % at 11.2 µM; AID 1508602, 2020; G-protein coupled receptor 151 (Homo sapiens), Q8TDV0; 1% of 650,000 active; PathHunter beta-arrestin GPR151 cells; in the data active means activation above about 4.9%
FBW7 activator – FBW7 E3 ligase activators, primary screen, biochemical, AlphaScreen, human. 0.13% of 650,000 active. AlphaScreen FBW7–phospho-cyclin E peptide binding, activator screen. AID 1259310, 2017. F-box/WD repeat-containing protein 7 (Homo sapiens), Q969H0. normalized activity (activation), % at 26.1 µM; in the data active means normalized activity above about 1.9%;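 further: purified mutant Fbw7 with reduced substrate affinity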
Target sequence (Q969H0 whole entry, looked up): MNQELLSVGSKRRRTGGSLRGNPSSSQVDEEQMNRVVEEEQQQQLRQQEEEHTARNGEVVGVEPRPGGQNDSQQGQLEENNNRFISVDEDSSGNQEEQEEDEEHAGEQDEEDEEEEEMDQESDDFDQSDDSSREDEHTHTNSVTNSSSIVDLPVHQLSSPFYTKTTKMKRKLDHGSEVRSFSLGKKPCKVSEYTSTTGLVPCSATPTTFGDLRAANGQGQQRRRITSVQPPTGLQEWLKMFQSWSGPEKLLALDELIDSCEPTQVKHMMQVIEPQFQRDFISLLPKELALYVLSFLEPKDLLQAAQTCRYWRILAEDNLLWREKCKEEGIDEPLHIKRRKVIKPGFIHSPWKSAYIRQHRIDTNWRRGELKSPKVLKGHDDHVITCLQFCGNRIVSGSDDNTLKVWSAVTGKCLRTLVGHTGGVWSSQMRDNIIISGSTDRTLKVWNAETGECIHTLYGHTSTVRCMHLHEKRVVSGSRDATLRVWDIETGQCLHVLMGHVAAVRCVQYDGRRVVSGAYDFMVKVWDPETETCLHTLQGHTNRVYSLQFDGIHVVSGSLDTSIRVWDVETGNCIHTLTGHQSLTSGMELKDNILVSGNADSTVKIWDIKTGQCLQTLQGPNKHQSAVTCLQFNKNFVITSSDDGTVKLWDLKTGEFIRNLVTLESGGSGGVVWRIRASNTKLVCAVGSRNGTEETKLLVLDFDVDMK
MITF inh – MITF inhibitors, primary screen, biochemical, AlphaScreen, human; Microphthalmia-associated transcription factor (Homo sapiens), O75030; AlphaScreen MITF homodimerization, bead proximity signal; inhibition, % at 2.6 µM; 0.91% of 650,000 active; AID 1259374, 2018; in the data active means inhibition above about 50%
TEAD-YAP block – TEAD-YAP interaction inhibition, primary screen, TEAD-YAP interaction inhibitor project, luminescence, HEK-TIYL cells; TEAD-Gal4/YAP UAS-luciferase luminescence; inhibition, % at 9.12 µM; 1.4% of 640,000 active; in the data active means inhibition above about 32%
A number is an active result; i = inactive.

SMILES	GPR151 activ	FBW7 activator	MITF inh	TEAD-YAP block
COc1cc(N2CCOCC2)ccc1Nc1cc(Nc2ccccc2C(=O)N(C)C)c(C(F)(F)F)cn1	i	i	i	i
CC(=O)CSc1nnc(-c2ccc([N+](=O)[O-])cc2)n1C	i	i	i	i
CN(C)c1ccc(/C=N/NC(=S)Nc2cccc(C(=O)O)c2)cc1	i	i	i	63.6
CC(C)n1cnc2c(NCCc3ccc(O)cc3)nc(-c3ccc(C(=O)NC4CC4)cc3)nc21	i	i	i	i
O=C1NC(=Nc2ccc(O)cc2)S/C1=C\c1ccccc1F	i	i	i	43
C=CCn1c(=N)c(C(=O)NCCc2ccccc2)cc2c(=O)n3cccc(C)c3nc21	i	i	i	i
Cc1cnc(Nc2ccc(N3CCOCC3)cc2)nc1NCc1ccccc1	i	i	i	37.0
Clc1ccc(C2=CC(c3ccco3)n3nnnc3N2)cc1 (stereo not given)	i	i	i	i
CCCNC(=O)c1ccnc(N2CCCC(C(=O)N(CC)CC)C2)c1 (stereo not given)	i	i	i	i
CC1CCN(CC(=O)Nc2ccc(Br)cc2)CC1	i	i	i	i
Cc1ccc(-c2nc3ccccc3s2)cc1N	i	i	i	54
COc1cccc(NC(=O)CN2CCN(Cc3nc(-c4ccc(F)cc4)cs3)CC2)c1	i	i	i	33.4
Cc1ccc(C)c(NC(=O)CSc2ncn[nH]2)c1	i	i	i	i
COCCOC(=O)c1[nH]c2c(c1C)C(=O)CC(c1cc(OC)ccc1OC)C2 (stereo not given)	i	i	i	44
COc1ccc2c(c1)C(=NN=C(N)N)c1cc(OC)ccc1-2	i	i	i	58.8
COc1ccc(OC(C)C(=O)N2CCN(c3ccccc3F)CC2)cc1 (stereo not given)	i	i	i	i
CC(C)(C)c1ccc(CN[C@H]2C[C@H]3C(=O)N[C@@H](COCc4ccccc4)C(=O)N3C2)cc1	i	i	i	i
CS(=O)(=O)n1nc(OC(=O)c2ccccc2Cl)cc1N	i	i	i	i
Cc1nc2ccccn2c1C(=O)NCc1ccccc1Oc1ccccc1	i	1.9	i	i
COc1ccc(/C=C2/N=C(c3ccccc3)OC2=O)cc1Cl	i	i	i	i
O=C(NCc1ccco1)/C(=C/c1ccc(Cl)cc1)NC(=O)c1ccccc1	i	i	i	i
O=C(Nc1nc2ccccc2s1)c1ccccc1Cl	i	i	i	81
FC(F)(F)c1ccc(Cn2cnc3c(NC4CCN(Cc5ccccc5)CC4)nc(Nc4ccccc4)nc32)cc1	i	i	i	i
Cc1cc(/C=C2\Sc3ccccc3N2C)cc(C)[n+]1CCCN1CCOCC1	i	i	i	41
CCOC(=O)c1[nH]c2ccccc2c1NC(=O)OC	i	i	i	i
SMILES	GPR151 activ	FBW7 activator	MITF inh	TEAD-YAP block
CCc1ccc(C2NC(=O)NC(C)=C2C(=O)OCc2ccc3c(c2)OCO3)cc1 (stereo not given)	i	i	i	55
Cc1c(N)cccc1-c1nc2ccccc2o1	i	i	i	57
Cc1noc(/C=C/c2ccco2)c1S(=O)(=O)N1CCC(C(=O)Nc2nccs2)CC1	i	i	58	i
Cc1ccc(/C=N/NC(=O)c2ccccc2O)c(O)c1	i	i	i	i
COc1ccc(-c2cc(NCc3nc4ccccc4[nH]3)ncn2)cn1	i	i	i	i
COc1ccccc1NC(=O)N(Cc1nnc2n1CCCCC2)c1ccc(C)cc1	i	i	i	i
O=C(C1CC12CCN(C/C=C/c1ccco1)CC2)N1CCN(c2ccccc2)CC1 (stereo not given)	i	i	i	i
CC(C)NC(=S)N/N=C/c1cccc(O)c1O	i	i	90	i
c1ccc(Nc2nc(Nc3ccc(N4CCOCC4)cc3)c3ncn(-c4ccsc4)c3n2)cc1	i	i	i	39
COc1ccc(C(NC(C)=O)c2ccc3cccnc3c2O)cc1OC (stereo not given)	i	i	66	83
COc1cc(NC(=O)c2cccc(-n3ncc4cc(Nc5ccccc5F)ccc43)c2)cc(OC)c1OC	i	i	i	33
COC(=O)C1=CN(Cc2ccc(F)cc2)C=C(C(=O)OC)C1c1ccccc1OC(C)C	i	5.0	i	i
COc1ccc(CCNc2nc(Nc3nccc4ccccc34)nc3c2ncn3C2CCCCC2)cc1	i	i	i	33
COc1ccccc1C(=O)COC(=O)C1CCCCN1S(=O)(=O)c1ccccc1 (stereo not given)	i	i	i	i
COc1ccccc1C(=O)Nc1ccc2nc(SCC(=O)N3CCc4ccccc43)sc2c1	i	i	i	i
Cc1ccc(C(=O)n2c(N)nc3ccccc32)cc1	i	i	i	90.7
CCCn1c(NC(=O)c2cccc(S(=O)(=O)N(C)C(C)C)c2)nc2ccccc21	i	i	i	34
CC1=NN(c2cccc(F)c2)C(=O)C1	i	i	i	i
Cc1ccc(-n2nc3c(c2NC(=O)c2c(F)cccc2F)CS(=O)(=O)C3)cc1	i	i	i	i
Cc1ccc(C(=O)N/C(=C\c2ccc(F)cc2)C(=O)Nc2c(C)n(C)n(-c3ccccc3)c2=O)cc1	i	i	i	i
O=C(COc1ccccc1-c1ccccc1)N/N=C/c1ccccn1	i	i	i	51.5
COc1ccc(NC(=O)c2cc3cc(OC)ccc3oc2=Nc2ccc(C(=O)O)cc2)c(OC)c1	i	i	i	i
C[C@H](Nc1ccc(C(F)(F)F)cc1[N+](=O)[O-])C(=O)Nc1nc2ccccc2[nH]1	i	i	i	32.5
CCOC(=O)c1sc(NC(=O)c2cc([N+](=O)[O-])ccc2Cl)nc1-c1ccccc1	i	i	i	39
CCOC(=O)CN1C(=O)S/C(=C/c2ccc(-c3cc([N+](=O)[O-])ccc3Cl)o2)C1=O	i	i	i	i
SMILES	GPR151 activ	FBW7 activator	MITF inh	TEAD-YAP block
COc1ccc(CC(=O)Nc2cc(Nc3ccccc3C(N)=O)c(C(F)(F)F)cn2)cc1	i	i	i	98
O=C1/C(=C\c2cn(-c3ccccc3)nc2-c2ccc(F)cc2)NC(=S)N1c1ccccc1	i	i	i	i
COc1cccc(S(=O)(=O)N(CC2CC2)C2CCN(Cc3cccc(C#N)c3)CC2)c1	i	i	i	i
COc1ccc(CCNc2nc(-c3ccc(OC)cc3)nc3c2ncn3C(C)C)cc1	i	i	i	i
CC(NC(=O)Nc1ccc(Cl)c(Cl)c1)C1CCCO1 (stereo not given)	i	1.9	i	i
NC(=O)c1ccc(-c2ccc(N3CCOCC3)nc2)s1	i	i	i	50.1
CC(=O)c1ccc(NC(=O)c2cc3c(C)nc4ccccc4c3o2)cc1	i	i	i	i
CC(C)n1cnc2c(Nc3ccc(N4CCOCC4)cc3)nc(Nc3ccc(-n4ccnc4)cc3)nc21	i	i	i	49.7
O=[N+]([O-])c1ccc(Cc2nnc(-c3ccccc3Cl)o2)cc1	i	i	i	i
